Compound activity as filed in PubChem BioAssay.
KDM5B inhibitor: inhibitors of human KDM5B histone demethylase; KDM5B demethylase, FDH-coupled NADH fluorescence (FDH is formaldehyde dehydrogenase); Potency, µM (titrated, usually from 57.7 µM), hits mostly inhibitors; 220,000 tested, 2.6% active; AID 1347165; also: nearly all actives have a fitted effect of over 70% in size
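Compound dilutions met 200 nM (final) KDM5BΔAP for 10 min at room temperature before substrate addition. The substrate mix held 12.5 µM H3K4me3 with cofactors 25 µM α-ketoglutarate and 50 µM Fe²⁺. NADH signal gain over 30 min defined activity.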
SNCA expr inhib: reduces expression of the alpha-synuclein gene; HEK-293 SNCA-luciferase knock-in, luminescence, 24 h; 140,000 tested, 0.17% active; Potency, µM (top dose mostly 57.2 µM), usual class: inhibitors; also: nearly all actives have a fitted effect of over 45% in size
HEK293 viab: counter-screen for SNCA expression inhibitors: cell viability. HEK-293-SNCA-luc viability, GF-AFC fluorescence, 24 h. Potency, µM (titrated, usually from 57.1 µM), actives largely listed as cytotoxic. 150,000 tested, 0.12% active; also: nearly all actives have a fitted effect of over 30% in size
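Cytotoxicity counterscreen: after 24 h compound treatment of genome-edited SNCA-luciferase HEK-293 cells, live-cell protease substrate GF-AFC read by fluorescence after 30 min; activity scaled between DMSO (0%) and medium-only (-100%), curves Hill-fitted.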
IP6K1 inh: inhibitors of human IP6K1; Q92551; IP6K1 kinase, ADP-Glo luminescence, 2 h; stronger effect = lower value; activity change, % (series mostly up to about 58 µM); 140,000 tested, 0.81% active; AID 1645851; in the data active = activity change below about -25%
Target sequence (Q92551 whole entry, looked up): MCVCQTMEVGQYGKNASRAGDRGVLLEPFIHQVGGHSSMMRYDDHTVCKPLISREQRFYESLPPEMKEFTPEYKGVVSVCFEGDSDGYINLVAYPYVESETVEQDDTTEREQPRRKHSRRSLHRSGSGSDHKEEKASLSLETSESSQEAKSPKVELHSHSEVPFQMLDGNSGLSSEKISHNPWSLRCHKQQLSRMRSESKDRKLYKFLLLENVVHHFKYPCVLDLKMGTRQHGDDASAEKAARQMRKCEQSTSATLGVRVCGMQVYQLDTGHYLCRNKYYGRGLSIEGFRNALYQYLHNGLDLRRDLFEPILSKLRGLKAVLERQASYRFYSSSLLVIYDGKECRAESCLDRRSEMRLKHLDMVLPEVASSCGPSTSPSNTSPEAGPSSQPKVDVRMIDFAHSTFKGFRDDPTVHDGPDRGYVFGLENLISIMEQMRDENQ
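ADP-Glo luminescence measures ADP made by human IP6K1 during a 2 h RT reaction with ATP/IP6 (mix at 1.3 mM/130 uM); top library doses 57.5 and 19.1 uM final.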
Of the large screens only hits and unclear results are named; the others gave an inactive call. A selection: hits, their analogues and other compounds. The true share with any hit is near 2.9%. Unless noted, calls follow the shape of the dose curve; as a rule, active = well fitted curve in the direction sought with a large enough effect; inconclusive = small, poorly fitted or top-dose-only effect, or another doubt; inactive = no such curve, though single readings can be large; an effect the other way counts as inactive or inconclusive.

COc1cccc(Nc2ccc3c(n2)C(C)(C(=O)NCCc2cnc[nH]2)CN(C)C3)c1 (centres undefined)	KDM5B inhibitor 40µM
Cc1noc(C)c1-c1cc2cc(CO)oc2c(-c2ccc(F)c(Cl)c2)n1	KDM5B inhibitor 31.6µM
COc1ccc(CNC(=O)C2CCCCN2Cc2ccc(-c3cc(F)ccc3OC)cc2)cc1OC (centres undefined)	none (no result: KDM5B inhibitor, SNCA expr inhib, HEK293 viab)
O=C(Cc1ccc(F)cc1)N1CCC2(CC1)CC(c1cccc(C(F)(F)F)c1)=NO2	none (no result: KDM5B inhibitor, SNCA expr inhib, HEK293 viab)
O=C(CCC1CCCC1)NCc1nnc2c(-c3nc(C4CC4)no3)cccn12	KDM5B inhibitor 11.2µM
O=C(NCc1cccc(Cl)c1)C1CCN(C(=O)c2ccc(-c3cncnc3)cc2)CC1	none (no result: KDM5B inhibitor, SNCA expr inhib, HEK293 viab)
O=[S+]([O-])(c1ccccc1)N1CCC2(CC1)CC(c1cccc(C(F)(F)F)c1)=NO2	none (no result: KDM5B inhibitor, SNCA expr inhib, HEK293 viab)
Cc1ccc(NC(=O)c2cccc(N(C)C)c2)c(C)c1	none (no result: SNCA expr inhib, HEK293 viab, IP6K1 inh)
CC(C)c1nc2nccc(-c3ccco3)n2n1	KDM5B inhibitor inconclusive
O=C(CCNc1cnc2cnccn12)NCc1ccc(F)c(Cl)c1	KDM5B inhibitor 25.1µM
CC(C)Cc1cc(CNc2nccc(-c3cc(C(=O)O)ccn3)n2)no1	KDM5B inhibitor 31.6µM
Cc1nc(N2CCCCC2)ncc1C(=O)N[C@H]1[C@H]2CCO[C@H]2[C@@H]1N(C)C	KDM5B inhibitor 22µM
CCCNC(=O)CCC1CCN(c2cc(NCCC)ncn2)CC1	SNCA expr inhib 3.2µM
CN(Cc1cccc(N2CCN(C(=O)OC(C)(C)C)CC2)c1F)[S+](C)(=O)[O-]	none (no result: KDM5B inhibitor, SNCA expr inhib, HEK293 viab)
CC(=O)Nc1ccc(Nc2ncnc3c2cnn3C)cc1	none
O=c1[nH]c(C2CCCN(CC3CCCC3)C2)nc2ccc(F)cc12 (centres undefined)	none
CC1(C(=O)N2CCOCC2)CN(Cc2ccccc2)Cc2ccc(Nc3ccccc3)nc21 (centres undefined)	KDM5B inhibitor 28.2µM
CN(C)C(=O)N1CCCn2nc(CNC(=O)c3sccc3N)cc2C1	KDM5B inhibitor 35µM
O=[S+]([O-])(NC1CCN(c2ccc3nnc(C4CC4)n3n2)C1)c1ccccc1 (centres undefined)	none (no result: KDM5B inhibitor, SNCA expr inhib, HEK293 viab)
CN(C)S(=O)(=O)N1CCC(Oc2ccc(C(=O)N3C[C@H]4CC[C@H]3C4)cc2)CC1	none (no result: SNCA expr inhib, HEK293 viab, IP6K1 inh)
COCCn1ccc2c(C3=CCOCC3)nc(-c3ccc4c(c3)CNC4=O)cc21	KDM5B inhibitor 11µM
O=C(NCc1cccs1)c1cc(-c2ccccc2)c2nncn2n1	none (no result: KDM5B inhibitor)
CCCN1CCN(C(=O)Cn2nc(C)c3sc(-c4ccccc4)nc3c2=O)CC1	KDM5B inhibitor 32µM
CCn1cc2c3c(cccc31)CN(C(=O)c1ccc(OC)c(F)c1)CC2	KDM5B inhibitor 31.6µM
Cn1cnc2c1c(=O)n(CCCSc1nnnn1-c1cccc(F)c1)c(=O)n2C	none (no result: SNCA expr inhib, HEK293 viab, IP6K1 inh)
O=C(NCCN1CCCCC1)c1ccc(-c2nnc3ccc(NC(=O)C4CCC4)cn23)cc1	KDM5B inhibitor 22µM
CCOc1ccccc1CN(C)C1CCc2nn(CC3CC3)c(=O)n2CC1 (centres undefined)	none
CNC(=O)[C@@H]1CN(C(=O)c2cc3cc(OC)ccc3[nH]2)C[C@H]1COC	KDM5B inhibitor 31.6µM
O=C(c1ccoc1)N1CCC(Nc2cccnc2)C1 (centres undefined)	KDM5B inhibitor 12.6µM
CC(C)n1nc(OC(C)(C)C(=O)NC2CC2)c2cc(CN3CCOCC3)ccc21	KDM5B inhibitor 32µM
Cc1ccc(C)c(C(=O)N[C@@H]2CN(Cc3ccccn3)C[C@H]2CN(C)C)c1	KDM5B inhibitor inconclusive
O=C(Nc1cccc(Cl)c1)c1cc2n(n1)CC(c1ccc3c(c1)OCO3)OC2 (centres undefined)	KDM5B inhibitor 25µM
C=CCOC(=O)C1=C(C)N=C2SC=C(CC(=O)N3CCCC3)N2C1c1cc(OC)cc(OC)c1 (centres undefined)	none
COCCn1ccc2c(C3=CCOCC3)nc(-c3cccc(NC(C)=O)c3)cc21	KDM5B inhibitor 35µM
COc1cccc(-c2ncc3c(n2)OCCN(Cc2ccc(F)cc2F)C3=O)c1	KDM5B inhibitor 35µM
COc1ccc2c(c1)OCC(C(=O)NCc1csc(N3CCCC3)n1)C2 (centres undefined)	KDM5B inhibitor 14µM
COc1ccc(CCNC(=O)c2ccc(Cn3ccn4nc5c(c4c3=O)CCCC5)cc2)cc1OC	KDM5B inhibitor 28µM
O=C(NCc1nnc2ccc(-c3ccccc3)nn12)c1cc(F)ccc1Cl	KDM5B inhibitor 18µM
CC(O)CNCc1ccc(-c2cccc(C(F)(F)F)c2)o1 (centres undefined)	none (no result: SNCA expr inhib, HEK293 viab, IP6K1 inh)
CN(C)C(=O)N1CCCn2nc(CNC(=O)c3ccc4[nH]ccc4c3)cc2C1	KDM5B inhibitor inconclusive
COc1ccccc1-c1cc(-c2ccsc2)c2onc(C)c2n1	KDM5B inhibitor 28µM
FC(F)(F)C1CN(c2ccc3cc(Cl)ccc3n2)CCO1 (centres undefined)	KDM5B inhibitor 14µM
O=C(CCCc1ccccc1)NCc1nnc2c(-c3nc(C4CC4)no3)cccn12	KDM5B inhibitor 28.2µM
Cc1cc(=O)oc2c(C=O)c(O)ccc12	none (no result: KDM5B inhibitor, SNCA expr inhib)
CN(C)C(=O)c1ccc2c(c1)N(C)C(CC(=O)NC(C)(CO)CO)CO2 (centres undefined)	none
O=C(NCc1ccc2c(c1)OCO2)c1ccc2nnc(-c3cc(F)ccc3F)n2c1	none (no result: KDM5B inhibitor)
COc1ccc(-c2ncc(CN3CCOC(c4cccnc4)C3)cn2)cc1 (centres undefined)	KDM5B inhibitor 22µM
CCc1cnc(N2CCC(COc3ccc4c(cnn4CC[S+](C)(=O)[O-])c3)CC2)nc1	KDM5B inhibitor 32µM
CCc1cccc(NC(=O)c2cc3n(n2)CC(c2ccc4c(c2)OCO4)OC3)c1 (centres undefined)	KDM5B inhibitor inconclusive, HEK293 viab inconclusive
Cn1ncc(N2CCC(NC(=O)c3ccc4c(c3)OCO4)CC2)cc1=O	none
OC1CCN(c2cc(C(F)(F)F)nc3ccccc23)CC1	none (no result: SNCA expr inhib, HEK293 viab, IP6K1 inh)
Cn1cc(-c2ccc(Cl)cc2)cc1C(=O)O	none
OC1CCCN(c2ccc(-c3nc(-c4cccc(C(F)(F)F)c4)no3)cn2)C1 (centres undefined)	KDM5B inhibitor 35µM
COc1ccccc1-c1cccc(CN2CCCC(C(=O)Nc3cccc(Cl)c3)C2)c1 (centres undefined)	SNCA expr inhib inconclusive, HEK293 viab inconclusive (no result: KDM5B inhibitor)
CN(C)CCCOC(=O)c1cc(C(C)(C)C)cc(C(C)(C)C)c1	none (no result: SNCA expr inhib, HEK293 viab, IP6K1 inh)
COc1ccc(C(CC(=O)N(C)Cc2cnc3ccccn23)c2ccccc2)cc1 (centres undefined)	KDM5B inhibitor 32µM
O=Cc1ccc(-c2cccc(O)c2)cc1	KDM5B inhibitor 12.6µM
